This note sets out measurements from PubChem BioAssay (NCI).

A short description of the test: NCI Yeast Anticancer Drug Screen. Data for the cln2 rad14 strain (AID 165).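 Note: 0% = growth equal to vehicle treated cultures.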 The conditions noted are these: S. cerevisiae cln2 rad14 strain, stronger effect = higher value. On the procedure: Growth inhibition of yeast strains with defined genetic alterations is measured as a screen for potential anti-cancer activity. Selected strains with alterations in DNA damage repair or cell cycle control were exposed to compounds and growth inhibition was measured relative to vehicle treated controls. The strain used in this assay is cln2 rad14

[1] abbreviates: at 5.0 µM (retest, dose inferred, filed as 0.5).
The mark [2] stands for this setting: at 50.0 µM (retest, dose inferred, filed as 5.0).

The panel holds about 79,000 compounds, 15% with a hit somewhere; the sample as a whole holds those more often. Unmarked numbers belong to inactive results. The source made the active and inactive calls. Cut-off read from the data, not from the text of the source: active = growth inhibition above about 70%; inactive = the rest.

`O=C(N/N=C/c1cc(Cl)cc(Cl)c1O)c1ccccc1`: the growth inhibition is 14% under setting [1], 1% under setting [2] and 33.6% (at 50.0 µM).
The corresponding values for `S=C(CSc1ccccc1)Nc1cccc2ccccc12` are -11%, 72% (active) and 58.5%.
`COC1/C=C\OC2(C)Oc3c(C)c(O)c4c(O)c(c5[nH]c(-c6ccccc6)nc5c4c3C2=O)NC(=O)/C(C)=C\C=C\C(C)C(O)C(C)C(O)C(C)C(OC(C)=O)C1C` (configuration not stated): the growth inhibition is 44% under setting [1], 91% (active) under setting [2] and 88.6% (active) (at 50.0 µM).
The corresponding values for `CCn1c(C)cc(=O)n1-c1ccc([N+](=O)[O-])cc1` are -64%, -69% and 24%.
The like results for `Cc1ccc(C(OS(=O)(=O)c2ccc(C)cc2)C(F)(F)F)cc1` (configuration not stated) were, in that order, 3%, -2% and 15.1%.
The like results for `O=C(Cc1nc2ccccc2s1)Nc1cccc(C(F)(F)F)c1` were, in that order, 32%, 98% (active) and 92.6% (active).
On to `COc1ccccc1NC(=O)O/N=C(/Cl)C(C)C`, for which the growth inhibition runs as follows: under setting [1], 40%; under setting [2], 28%; (at 50.0 µM) 31.9%.
The like results for `CC(C)O[C@H]1N(C2CC(N=[N+]=[N-])C(CO)O2)C(=O)NC(=O)[C@]1(C)Br` (some centres not stated) were, in that order, 4%, 37% and 89% (active).
`CCOC(=O)C1CC2(CCC1N)c1ccccc1-c1ccccc12` (configuration not stated): the growth inhibition runs as follows: under setting [1], -5%; under setting [2], 34%; (at 50.0 µM) 22.9%.
The corresponding values for `CC(C)N(C(=O)C12C3C4C5(C#N)C3C1(C#N)C5C42I)C(C)C` (configuration not stated) are 12%, 12% and 68.5%.
The like results for `Cc1ccc2c(c1)nc1n2C(N)=Nc2ccccc2S1` were, in that order, -10%, 17% and 37.8%.
Turning to `O=[N+]([O-])c1ccc(/C=N/O)s1`, the growth inhibition is 10% under setting [1], 95% (active) under setting [2] and 99.2% (active) (at 50.0 µM).
The corresponding values for `Nc1ccc2c(SCCCCCCCCSc3c4ccccc4nc4cc(N)ccc34)c3ccccc3nc2c1` are -4%, 32% and 33.2%.
The corresponding values for `CN(C)CC[N+](C)(C)Cc1ccc(C[N+](C)(C)CC[N+](C)(C)Cc2ccc(CCl)cc2)cc1` are 1%, 2% and 96% (active).
